From ChEMBL document CHEMBL3433997, “St. Jude Leishmania screening dataset” (2016)

Legend:
Type in all cases: functional
[1] = target: Solute carrier family 2, facilitated glucose transporter member 1 (Homo sapiens) (UniProt P11166); test: ST_JUDE_LEISH: Cytotoxicity at 2uM final concentration against transgenic Leishmania Mexicana promastigotes LmGLUT1 that are glucose transport deficient and complemented with the human glucose transporter GLUT1. Activity is measured by DNA content using SYBR green in vitro
Solute carrier family 2, facilitated glucose transporter member 1 (Homo sapiens), sequence (P11166 whole entry): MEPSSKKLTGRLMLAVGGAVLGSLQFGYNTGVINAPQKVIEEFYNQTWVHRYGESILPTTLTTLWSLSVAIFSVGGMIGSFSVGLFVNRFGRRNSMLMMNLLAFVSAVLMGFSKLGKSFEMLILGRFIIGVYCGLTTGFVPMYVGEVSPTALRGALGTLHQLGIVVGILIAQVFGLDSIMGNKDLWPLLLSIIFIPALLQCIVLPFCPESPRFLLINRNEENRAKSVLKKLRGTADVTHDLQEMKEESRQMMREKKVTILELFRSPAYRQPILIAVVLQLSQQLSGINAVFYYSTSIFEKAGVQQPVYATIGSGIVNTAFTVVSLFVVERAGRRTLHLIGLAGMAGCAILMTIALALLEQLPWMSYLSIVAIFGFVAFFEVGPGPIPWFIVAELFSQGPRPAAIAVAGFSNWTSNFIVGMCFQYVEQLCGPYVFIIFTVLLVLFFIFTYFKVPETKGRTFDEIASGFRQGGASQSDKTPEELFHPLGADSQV

[2] = target: Hexose transporter 1 (Plasmodium falciparum) (UniProt O97467); test: ST_JUDE_LEISH: Cytotoxicity at 2uM final concentration against transgenic Leishmania Mexicana promastigotes LmPfHT that are glucose transport deficient and complemented with the Plasmodium falciparum hexose transporter. Activity is measured by DNA content using SYBR green in vitro
[3] = target: Glucose transporter (Leishmania mexicana) (UniProt O61059); test: ST_JUDE_LEISH: Cytotoxicity at 2uM final concentration against transgenic Leishmania Mexicana promastigotes LmGT2 that are glucose transport deficient and complemented with the L. Mexicana glucose transporter 2. Activity is measured by DNA content using SYBR green in vitro

| Compound | inhibition [1] [%] | inhibition [2] [%] | inhibition [3] [%] |
| --- | --- | --- | --- |
| CN(C)c1ccc(-c2ccc(C(=O)NC3CCN(Cc4ccccc4F)CC3)s2)cc1 | 6.98 | 0.05 | 1.85 |
| CCCc1c(C(=O)OCC)c2cc(O)ccc2n1-c1ccc(OC)cc1 | 5.29 | 6.77 | 4.32 |
| c1ccc(CN2CCN(CCNc3c4ccccc4nc4ccccc34)CC2)cc1 | 13.5 | 10.9 | 12.9 |
| COc1ccc2nccc([C@@H](O)CN3CCC(NCc4[nH]c5ccccc5c4F)CC3)c2c1 | 9.88 | 9.58 | 1.18 |
| COc1ccc(CCNCCCCCNCCCc2ccc(Cl)cc2)cc1OC | -1.33 | -1.18 | 0.25 |
| COc1ccc(C(C(=O)NC2CCN(C[C@H](O)c3ccnc4ccc(OC)cc34)CC2)N2CCN(c3ccc(Cl)c(Cl)c3)CC2)cc1 (some centres not stated) | -0.26 | -2.17 | -4.15 |
| NC1=NC(c2ccccc2)N(c2ccccc2)C(N)=N1 (configuration not stated) | 1.99 | -4.07 | -0.58 |
| COc1ccc(C(=O)Cn2nc(-c3ccc(Cl)cc3)ccc2=O)c(OC)c1 | 1.41 | 1.16 | 0.37 |
| O=C(NCc1ccc(Cl)c(Cl)c1)c1ccc(-c2nc3cc(F)c(F)cc3[nH]2)cc1 | 0.21 | 0.14 | -0.73 |
| CO/C(=C\C=C\c1cc2cc(Cl)c(Cl)cc2[nH]1)C(=O)NCCCN1CCCC[C@H]1C | 3.27 | 2.98 | 1.43 |
| Cc1cc(OCCCN2CCC(NS(=O)(=O)c3cccc(Br)c3)CC2)c2ccccc2n1 | 10.9 | 9.48 | 9.99 |
| COc1ccc2c(=NN=CC=Cc3ccccc3)cc(C)[nH]c2c1 | 0.78 | 4.29 | 3.21 |
| CCOc1cc(C)ccc1C1CCN(CCCCNC(=O)c2ccc(NC(=O)c3cc(Cl)cc(Cl)c3)cc2)CC1 | 2.78 | 0.36 | 1.02 |
| CN(C)CCNCc1cccc(-c2ccc3c(Nc4cc(O)c(Cl)cc4F)ccnc3c2)c1 | 3.57 | 5.09 | 3.04 |
| COc1ccc(NC(=O)N2CCc3ccc(OCCN(C(C)C)C(C)C)cc32)cc1C(F)(F)F | 7.93 | 7.33 | 5.73 |
| O=C(Nc1cccc(-c2ccc(-c3nc4cc(F)ccc4[nH]3)cc2)c1)Nc1ccc(F)c(F)c1F | 2.86 | 4.09 | -1.44 |
| Cc1cccc(C)c1N1CCN(C2CCC(NC(=O)c3cc4ccccc4[nH]3)CC2)CC1 (configuration not stated) | 1.58 | -0.69 | -0.14 |
| FC(F)(F)c1ccc2[nH]c(-c3ccc(-c4cccc(CN5CCCCC5)c4)cc3)nc2c1 | 2.89 | 2.01 | 0.4 |
| COc1cc(Cc2cnc(N)nc2N)cc(OCCCOc2ccccc2)c1OC | 7.68 | 4.04 | 4.99 |
| Cc1nc2nc(N)nc(N)c2c(C)c1Cc1cccc(C#N)c1 | 3.44 | 2.87 | 2.88 |
| O=C1C(c2ccccc2)=C(Nc2cccc(OC(F)(F)C(F)F)c2)c2ccccc21 | 5.8 | 4.03 | 1.33 |
| O=C1COC2(CN1CC1CCN(Cc3ccc(O)c(Cl)c3)C1)c1ccccc1-c1ccccc12 (configuration not stated) | -0.03 | -0.11 | -0.34 |
| Fc1ccc(C(OCC2CCCN(Cc3cccc4cccnc34)C2)c2ccc(F)cc2)cc1 (configuration not stated) | 2.49 | 0.62 | -2.6 |
| O=C(NCc1cccc(CN2CCOCC2)c1)c1cc(Br)cc(N2CCN(c3ccncc3)CC2)c1 | 0.32 | 0.81 | 0.57 |
